KB-V1 cytotox: kills drug-selected multidrug resistant KB-V1 cells; KB-V1 MDR cells viability, CellTiter-Glo, 72 h; Potency, µM (titrated, usually from 46.1 µM), most hits filed as cytotoxic; 400,000 tested, 3.4% active; AID 1347076; also: nearly all actives have a fitted effect of over 60% in size
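qHTS viability screen in drug-selected KB-V1 MDR cells: 72 h compound treatment at 37 degrees C, ATP luminescence end point.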
HT1080-NT tox: kills 2HG-producing HT-1080-NT fibrosarcoma cells; Potency, µM (highest dose often 46.1 µM), without a hit: at the highest dose activity, negative = less viability, actives largely listed as cytotoxic; AID 686970; 360,000 tested, 1.6% active; HT-1080-NT fibrosarcoma viability, CellTiter-Glo ATP luminescence, 48 h;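 also: NT is the 2HG producing partner of a matched IDH1 knockdown line; 0% = DMSO-treated cells and -100% = media-only wells without cells; nearly all actives have a fitted effect of over 55% in size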
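A 48-hour cytotoxicity screen used HT-1080-NT cells plated 2 hours before compound delivery. ATP-based CellTiter-Glo luminescence measured viability, normalized to DMSO and no-cell controls.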
TDP1 cell noCPT: qHTS for Inhibitors of human tyrosyl-DNA phosphodiesterase 1 (TDP1): qHTS in cells in absence of CPT; DT40 Tdp1-/- hTDP1 cells, no CPT, ATP luminescence, 48 h; 420,000 tested, 15% active; AID 686978, 2013; Potency, µM (doses to about 46.2 µM), inactives show at the top dose activity change, negative = growth inhibition, actives largely listed as inhibitors; also: nearly all actives have a fitted effect of over 55% in size
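DT40 Tdp1-/-;hTDP1 cells, no CPT (DMSO vehicle only), 400 cells/well; compounds pin-transferred; ≥48 hr, 37 °C; CellTiter-Glo 30 min RT dark, luminescence read.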
DT40 TDP1 CPT: growth inhibition of DT40 Tdp1-/-;hTDP1 cells with camptothecin (screen for TDP1 inhibitors). chicken DT40 Tdp1-/-;hTDP1 cells + 20 nM CPT, ATP luminescence, 48 h. Potency, µM (series often up to 46.2 µM), for inactives: at the highest dose activity change, negative = growth inhibition, most hits filed as inhibitors. 420,000 tested, 12% active; also: nearly all actives have a fitted effect of over 55% in size
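Cell growth measured by CellTiter-Glo luminescence after a minimum 48 h, 37 C compound exposure with 20 nM CPT in Tdp1-knockout DT40 cells stably expressing hTDP1, seeded 400/well; qHTS titration format.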
HT1080 IDH1KD tx: HT-1080 IDH1 knockdown cell toxicity (counter line); HT-1080 IDH1 knockdown viability, ATP luminescence, 48 h; Potency, µM (top dose mostly 46.1 µM), for inactives: at the top dose activity, negative = toxicity, hits mostly cytotoxic; 360,000 tested, 2% active; AID 686971;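 also: 0% = DMSO wells and -100% = cell-free medium wells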
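After a 2 h attachment period, IDH1KD HT-1080 cells took pin-transferred compound for 48 h at 37 °C; ATP-based luminescence after 10 min room-temperature reagent incubation reported viability.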
KB-3-1 cytotox: KB-3-1 parental cell cytotoxicity; AID 1347075; Potency, µM (highest dose often 46.1 µM), most hits filed as cytotoxic; 400,000 tested, 1.4% active; KB-3-1 viability, CellTiter-Glo ATP luminescence, 72 h; also: nearly all actives have a fitted effect of over 60% in size
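Cytotoxicity measured as CellTiter-Glo luminescence after 72 h at 37 C. Compound titrations were pinned onto drug-naive KB-3-1 parental adenocarcinoma cells grown in DMEM with 10% FBS, and normalized data fitted to concentration-response curves.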
* = called active by the depositor; i = inactive; ? = inconclusive; / = no result given; [ ] = dose if it differs, or a comment. Hits are enriched below; roughly 19% of the tested compounds scored in any of these assays. Calls follow the shape of the dose curve; as a rule, active = well fitted curve in the direction sought with a large enough effect; inconclusive = small, poorly fitted or top-dose-only effect, or another doubt; inactive = no such curve, though single readings can be large; an effect the other way counts as inactive or inconclusive. Unless noted, % is scaled to controls: 0 for no effect and ±100 for the full control effect; potency is read from the fitted curve at half-maximal effect.

SMILES	KB-V1 cytotox	HT1080-NT tox	TDP1 cell noCPT	DT40 TDP1 CPT	HT1080 IDH1KD tx	KB-3-1 cytotox
O=C(COC(=O)c1ccc(-c2ccc([N+](=O)[O-])cc2)o1)NC(=O)NC12CC3CC(CC(C3)C1)C2	?	-1%	13µM*	16µM*	5%	?
Cc1cccc(C)c1NC(=O)CC12CCCN1CCC2	/	/	-20%	?	/	/
COc1ccc(-c2nnc(Nc3nc4c(OC)cccc4s3)o2)cc1	?	?	18µM*	5.2µM*	?	?
CN(Cc1ccccc1F)C(=O)CCNC(=O)c1ccc(C(C)(C)C)cc1	i	-5%	?	?	2%	i
[O-]/[N+](=C\c1ccccc1)c1ccc(Br)cc1	?	0%	16µM*	?	1%	i
Cc1onc(COc2ccccc2O)c1Br	i	2%	-17%	-7%	1%	i
Cc1ccc(CNC(=O)C2CCCN(S(=O)(=O)c3c(C)n[nH]c3C)C2)cc1 (configuration not stated)	i	11%	-21%	?	12%	i
COc1ccc(N=Nc2c(C)[nH]c3ccccc23)cc1	i	?	?	?	18µM*	i
CCN1C[C@@H]2[C@@H]3C(=O)N(C)C(=O)[C@@H]3[C@](Cc3ccccc3)(C1=O)N2C(=O)c1ccc(F)cc1	i	14%	5%	2%	9%	i
COc1cccc(-c2ccnc(-n3ncc(C(=O)NCC(C)(C)CN(C)C)c3C)n2)c1	/	/	4%	7%	/	/
NCCCn1c(C(=O)c2ccc(Cl)cc2)c2ccc([N+](=O)[O-])cc2[n+]1[O-]	i	-23%	4.1µM*	4.1µM*	-29%	i
CCN(Cc1ccccc1)c1ccc(/C=C/c2nccc3ccccc23)cc1	i	/	?	13µM*	/	i
CN(C)c1ccc2ccc3cccc4ccc1c2c34	i	/	-19%	-24%	/	i
Cc1nc(N2CCC(C(N)=O)CC2)c2c(-c3cccs3)csc2n1	i	-23%	21µM*	?	-22%	?
CCn1c(N2CCN(S(=O)(=O)CC)CC2)nc2ccccc21	?	11%	0%	5%	12%	i
CSc1nnc(C)c(=O)n1COC(=O)COc1ccc(Cl)cc1	i	18%	-14%	?	18%	i
Cc1cccc(NC(=S)N(CCCN2CCCC2)Cc2cccn2Cc2ccc(Cl)cc2)c1	?	13µM*	16µM*	?	?	?
CCC1CN(C(=O)N2CCC(C(=O)NCCc3ccccc3)CC2)c2ccccc2O1 (configuration not stated)	i	15%	8.2µM*	?	-1%	i
CCCCN(C)C(=O)CN1C(=O)CCn2nc(-c3cn(C)c4ccccc34)cc21	i	/	-30%	?	/	i
CCOC(=O)c1c(-c2ccc(C)cc2C)csc1NC(=O)c1ccccc1Cl	?	/	?	?	/	i
COc1ccc(CC(N)c2csc(NC(=O)c3ccccc3)n2)cc1 (configuration not stated)	i	-25%	?	?	-23%	i
COc1cc(CNC(C)C)ccc1OCC(=O)Nc1cccc2ccccc12	/	-8%	18µM*	26µM*	-12%	/
COc1ccc(NC(=O)c2cccc3c2C(=O)N(C2CCCCC2)C3)cc1	i	13%	18µM*	18µM*	10%	i
Cn1c(SCC(=O)NC(C)(C)C)nnc1-c1ccc(C(C)(C)C)cc1	21µM*	-11%	23µM*	?	-1%	i
C/C(=N/N1CCN(c2ccccn2)CC1)c1cccc([N+](=O)[O-])c1	i	30%	?	-5%	16%	i
SMILES	KB-V1 cytotox	HT1080-NT tox	TDP1 cell noCPT	DT40 TDP1 CPT	HT1080 IDH1KD tx	KB-3-1 cytotox
COc1ccc([C@H]2C[C@H](n3cc(COC(=O)c4ccccc4)nn3)[C@@H](O)CN2C(=O)c2cccs2)cc1	i	3%	3%	6%	4%	i
COc1ccc(NCc2ccc([N+](=O)[O-])s2)cc1	i	-5%	21µM*	?	-25%	i
Cc1cccc(N2CCN(C(=O)c3cnn(-c4ccc(F)cc4F)c3C3CCN(C(=O)OC(C)(C)C)CC3)CC2)c1C	i	/	21µM*	21µM*	/	?
Cc1ccc(NC(=O)CN(C)C(=O)c2cccc(S(=O)(=O)N3CCc4ccccc43)c2)cc1	i	-25%	16µM*	21µM*	-24%	i
Cc1cc(C)n2c(Nc3c(C)cccc3C)c(-c3ccccn3)nc2n1	?	?	7.3µM*	5.8µM*	18µM*	?
CCCCNS(=O)(=O)c1ccc(NC(=O)c2c(-c3ccccc3)noc2C)cc1	i	/	?	?	/	i
COc1ccc(NC(=O)c2c(Nc3ccccc3)sc(C(=O)c3ccc(F)cc3)c2N)cc1	?	?	2.1µM*	2.3µM*	?	2.1µM*
COc1cc(CNC(=O)c2ccc(Cn3nc(C)c(Cl)c3C)o2)cc(OC)c1	i	?	8.2µM*	?	?	i
CC1=CN2CC(O)CN=C2C=C1 (configuration not stated)	i	1%	6%	-7%	8%	i
CCOc1ccc(S(=O)(=O)N2CCCCC2)cc1NC(=O)c1ccccc1	i	24%	?	-4%	20%	i
CCOc1ccc(NC(=O)C(C)n2c(=O)cc(-c3ccccc3)c3c(C)nn(C)c32)cc1 (configuration not stated)	i	/	-7%	-5%	/	i
CC(C(=O)c1ccccc1)[n+]1cccc(Cl)c1 (configuration not stated)	i	/	?	3%	/	i
Cc1cc(C(=O)N2CCN(C/C=C/c3ccccc3)CC2)cs1	16µM*	-3%	-31%	3%	-6%	i

Bioassay records deposited in PubChem BioAssay by National Center for Advancing Translational Sciences (NCATS).
